Data from patent US20040110161, “Method for detecting mutations in nucleotide sequences” (published 2004).

T1: MutS (Cy5-labeled) (Escherichia coli, UniProt P23909 P23909:1-853)
T1 sequence: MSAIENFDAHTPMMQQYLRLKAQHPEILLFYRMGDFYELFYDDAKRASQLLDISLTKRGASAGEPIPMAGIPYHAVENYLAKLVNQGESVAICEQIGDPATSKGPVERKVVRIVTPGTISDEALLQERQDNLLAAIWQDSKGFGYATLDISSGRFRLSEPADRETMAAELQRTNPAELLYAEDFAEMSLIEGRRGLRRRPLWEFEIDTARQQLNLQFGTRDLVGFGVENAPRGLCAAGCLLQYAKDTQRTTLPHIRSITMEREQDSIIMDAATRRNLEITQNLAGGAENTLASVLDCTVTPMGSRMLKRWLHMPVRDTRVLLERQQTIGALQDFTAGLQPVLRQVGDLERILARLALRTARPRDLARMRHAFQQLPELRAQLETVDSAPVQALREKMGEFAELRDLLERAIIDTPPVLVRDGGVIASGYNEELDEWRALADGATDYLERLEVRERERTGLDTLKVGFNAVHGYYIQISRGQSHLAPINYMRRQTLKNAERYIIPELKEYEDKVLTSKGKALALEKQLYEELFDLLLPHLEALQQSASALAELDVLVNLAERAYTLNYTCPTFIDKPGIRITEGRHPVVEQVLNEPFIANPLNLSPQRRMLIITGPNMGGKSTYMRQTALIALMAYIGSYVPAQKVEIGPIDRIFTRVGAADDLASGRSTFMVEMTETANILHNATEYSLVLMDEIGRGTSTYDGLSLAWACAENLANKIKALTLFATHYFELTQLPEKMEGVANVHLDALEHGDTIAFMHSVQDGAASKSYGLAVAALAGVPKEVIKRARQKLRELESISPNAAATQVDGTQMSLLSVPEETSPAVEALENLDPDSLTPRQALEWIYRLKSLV


biological target: T1, MutS (Cy5-labeled); test: agarose chip; details: tags: Cy5 nonspecific amine label; also Gene Check unlabeled in EMSA; label: 5'-biotin, 5'-Cy3

Row | Binder | binding signal [fluorescence units]
1 | bcl AT (dsDNA) DNA 1: AAGGTCGCGGGATGCGGCTGGATGGGGCGTGTGCCCGGG DNA 2: AGCCCGGGCACACGCCCCATCCAGCCGCATCCCGCGACC | 51.2
2 | APC AT (dsDNA) DNA 1: AAGATCTTCAGCTGACCTAGTTCCAATCTTTTCTTTTAT DNA 2: AAATAAAAGAAAAGATTGGAACTAGGTCAGCTGAAGATC | 40.5
3 | Rb AT (dsDNA) DNA 1: AAATAAGATCAAATAAAGGTGAATCTGAGAGCCATGCAA DNA 2: CCTTGCATGGCTCTCAGATTCACCTTTATTTGATCTTAT | 59.6
4 | Brc AT (dsDNA) DNA 1: AAATGTTATTACGGCTAATTGTGCTCACTGTACTTGGAA DNA 2: CATTCCAAGTACAGTGAGCACAATTAGCCGTAATAACAT | 52.4
5 | Met AT (dsDNA) DNA 1: AACTATAGTATTCTTTATCATACATGTCTCTGGCAAGAC DNA 2: TGGTCTTGCCAGAGACATGTATGATAAAGAATACTATAG | 46.3
6 | MSH AT (dsDNA) DNA 1: AACCTTTCTCCAAAATGGCTGGTCGTACATATGGAACAG DNA 2: ACCTGTTCCATATGTACGACCAGCCATTTTGGAGAAAGG | 45.9
7 | p53 AT (dsDNA) DNA 1: AAAGTTCCTGCATGGGCGGCATGAACCGGAGGCCCATC DNA 2: AGGATGGGCCTCCGGTTCATGCCGCCCATGCAGGAACT | 48.7
